Active and inactive are the calls of the source.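 How the source made its calls, unless noted: active means compound raises insulin release from rat beta cells at 5 mM glucose, no numeric limit stated; inactive means the rest.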
Assays:
[1] = Wnt pathway potentiators raising nuclear beta-catenin – imaging, WNT3A-conditioned medium, mouse C2C12, NPC library, primary screen (AID 1117326; in the data active means nuclear beta-catenin stimulation mostly above about 4.2%, no sharp cut-off; inactive means mostly below about 10%; further: reference of the scale not given here); settings: stronger effect = higher value
[2] = stimulators of insulin release from INS-1E, primary screen, cell-based, 5 mM glucose, NPC library (AID 1117329); settings: rat INS-1E insulin secretion, at 10 µM, stronger effect = higher value; further: reference of the scale not given here
[3] = growth inhibition of GSK3B-pretreated HCT116 cells – cell-based, CellTiter-Glo, 0.2 to 20 µM (AID 1117336;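 active means compounds lowering colon cancer cell viability after pretreatment blocking the GSK3B kinase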); settings: HCT116 viability after GSK3B inhibitor, at 20 µM, stronger effect = higher value
[4] = inhibition of endothelial tube formation, primary screen, imaging, VEGF stimulated, CD31 staining, tube area, NPC library (AID 1117340;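 active means compound that reduces growth-factor-driven endothelial tube area in a mixed cell culture, no cutoff stated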); settings: VEGF-stimulated ADSC/ECFC co-culture, at 10 µM, stronger effect = higher value
[5] = GLP1 release stimulators, primary, NCI-H716, NPC library (AID 1117341;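 active means compound raises GLP1 secretion from the human gut endocrine cells, with no numeric limit stated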; further: reference of the scale not given here); settings: NCI-H716 cells, at 10 µM, stronger effect = higher value
[6] = HCT116 colon cancer cell growth inhibition, primary screen, CellTiter-Glo luminescence, NPC library (AID 1117342;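 active means compounds that lower survival of HCT116 colon cancer cells in the luminescence readout, no numeric limit stated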); settings: at 20 µM (top of the series)
[7] = reduced SW480 viability measured with CellTiter-Glo, NPC library, primary (AID 1117343;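 active means compounds that lower viability of the colon cancer cells in the luminescence readout, with no numeric limit stated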); settings: CellTiter-Glo luminescence; at 20 µM (top of the series)
[8] = NPC library primary testing for decreased DLD-1 cell viability via CellTiter-Glo (AID 1117346;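 active means compounds that lower survival of DLD-1 colon cancer cells in the luminescence readout, no cutoff given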); settings: DLD-1 viability, CellTiter-Glo luminescence; at 20 µM (top of the series)

CC(CCc1ccc2c(c1)OCO2)NN (configuration not stated)
0.2%: nuclear beta-catenin stimulation ([1]; stimulation, at 2 µM)
inactive: nuclear beta-catenin stimulation ([1]; at 10 µM) 0.2% | insulin secretion stimulation [2] -2.2% | tube area decrease [4] 23.7% | GLP1 secretion stimulation [5] 2.3% | viability decrease (inhibition) [8] 17.7%
active: viability decrease [3] 57.8% | inhibition of viability [6] 84.6% | viability decrease (inhibition) [7] 97.6%

O=S(=O)(O)CC(S)CS (configuration not stated)
inactive: nuclear beta-catenin stimulation ([1]; at 10 µM) -1% | insulin secretion stimulation [2] -3.4% | viability decrease [3] -25.4% | tube area decrease [4] -1.9% | GLP1 secretion stimulation [5] -7% | inhibition of viability [6] 4.3% | viability decrease (inhibition) [7] 3.8% | viability decrease (inhibition) [8] -6.6%
-0.1%: nuclear beta-catenin stimulation ([1]; stimulation, at 2 µM)

CC12C=CC(=O)C=C1CCC1C2C(O)CC2(C)C1CCC2(O)C(=O)COP(=O)(O)O (configuration not stated)
inactive: nuclear beta-catenin stimulation ([1]; at 10 µM) 1.1% | insulin secretion stimulation [2] 1.5% | viability decrease [3] -38.5% | tube area decrease [4] -3.4% | GLP1 secretion stimulation [5] -2% | inhibition of viability [6] 1.57% | viability decrease (inhibition) [7] -2.1% | viability decrease (inhibition) [8] -14.4%
0.6%: nuclear beta-catenin stimulation ([1]; stimulation, at 2 µM)

CC(=O)Nc1ccc(OC(=O)c2ccccc2OC(C)=O)cc1
inactive: nuclear beta-catenin stimulation ([1]; at 10 µM) 0.6% | insulin secretion stimulation [2] 4.1% | viability decrease [3] 0.8% | tube area decrease [4] -15.2% | GLP1 secretion stimulation [5] -1.2% | inhibition of viability [6] -5.8% | viability decrease (inhibition) [7] -3% | viability decrease (inhibition) [8] -10.1%
14%: nuclear beta-catenin stimulation ([1]; stimulation, at 2 µM)

NCCCC[C@H](N)C(=O)O
2%: nuclear beta-catenin stimulation ([1]; stimulation, at 2 µM)
inactive: nuclear beta-catenin stimulation ([1]; at 10 µM) 1.6% | insulin secretion stimulation [2] -2.1% | viability decrease [3] 1.2% | tube area decrease [4] -14.1% | GLP1 secretion stimulation [5] -3.9% | inhibition of viability [6] -2.6% | viability decrease (inhibition) [7] 12.8% | viability decrease (inhibition) [8] -0.6%

C#Cc1ccc(-c2ccccc2F)cc1
inactive: nuclear beta-catenin stimulation ([1]; at 10 µM) -1.3% | insulin secretion stimulation [2] 0.3% | viability decrease [3] -3.5% | tube area decrease [4] 7.2% | GLP1 secretion stimulation [5] -0.7% | inhibition of viability [6] 0.6% | viability decrease (inhibition) [7] -12.8% | viability decrease (inhibition) [8] 18.8%
-2.1%: nuclear beta-catenin stimulation ([1]; stimulation, at 2 µM)

COc1ccc2cc(Br)ccc2c1
-0.3%: nuclear beta-catenin stimulation ([1]; stimulation, at 2 µM)
inactive: nuclear beta-catenin stimulation ([1]; at 10 µM) -0.6% | insulin secretion stimulation [2] 0.9% | viability decrease [3] -1.1% | tube area decrease [4] 3.3% | GLP1 secretion stimulation [5] -5% | inhibition of viability [6] -2.2% | viability decrease (inhibition) [7] -5.1% | viability decrease (inhibition) [8] -6%

CCOC(=O)[C@H](CCc1ccccc1)N[C@@H](C)C(=O)N(CC(=O)O)C1Cc2ccccc2C1
0.4%: nuclear beta-catenin stimulation ([1]; stimulation, at 2 µM)
inactive: nuclear beta-catenin stimulation ([1]; at 10 µM) 1% | insulin secretion stimulation [2] 1.15% | viability decrease [3] -0.3% | tube area decrease [4] 4.9% | GLP1 secretion stimulation [5] 3.1% | inhibition of viability [6] 10.2% | viability decrease (inhibition) [7] -7.1% | viability decrease (inhibition) [8] -2.9%

COC(=O)c1cc(Cl)ccc1NS(=O)(=O)C(F)(F)F
inactive: nuclear beta-catenin stimulation ([1]; at 10 µM) -1.2% | insulin secretion stimulation [2] 1.8% | viability decrease [3] 17.5% | tube area decrease [4] -6.9% | GLP1 secretion stimulation [5] -0.4% | inhibition of viability [6] 8.93% | viability decrease (inhibition) [7] 30.2% | viability decrease (inhibition) [8] -4.9%
-1.2%: nuclear beta-catenin stimulation ([1]; stimulation, at 2 µM)

Cc1ccc(C(C)OC(=O)C2(C)CCC(C(=O)O)C2(C)C)cc1 (configuration not stated)
-2.1%: nuclear beta-catenin stimulation ([1]; stimulation, at 2 µM)
inactive: nuclear beta-catenin stimulation ([1]; at 10 µM) -0.2% | insulin secretion stimulation [2] 2.1% | viability decrease [3] -5% | tube area decrease [4] -0.8% | GLP1 secretion stimulation [5] 0.6% | inhibition of viability [6] 0.3% | viability decrease (inhibition) [7] -11.8% | viability decrease (inhibition) [8] 14.4%

CCCCCCCCCCCCCC[N+](C)(C)Cc1ccccc1
-0.7%: nuclear beta-catenin stimulation ([1]; stimulation, at 2 µM)
inactive: insulin secretion stimulation [2] 3.5% | GLP1 secretion stimulation [5] -0.6%
active: nuclear beta-catenin stimulation ([1]; at 10 µM) 55% | viability decrease [3] 99.5% | tube area decrease [4] 109% | inhibition of viability [6] 99.2% | viability decrease (inhibition) [7] 101% | viability decrease (inhibition) [8] 102%

Fc1ccc(C(c2ccc(F)cc2)N2CCNCC2)cc1
0.1%: nuclear beta-catenin stimulation ([1]; stimulation, at 2 µM)
active: inhibition of viability [6] 79.8% | viability decrease (inhibition) [7] 72.4%
inactive: nuclear beta-catenin stimulation ([1]; at 10 µM) -0.2% | insulin secretion stimulation [2] 16.6% | viability decrease [3] 29.7% | tube area decrease [4] 13.9% | GLP1 secretion stimulation [5] 7.5% | viability decrease (inhibition) [8] 25.2%

CN(C)CCN1CCN(c2cccc(Cl)c2)C1=O
active: inhibition of viability [6] 50%
0.1%: nuclear beta-catenin stimulation ([1]; stimulation, at 2 µM)
inactive: nuclear beta-catenin stimulation ([1]; at 10 µM) 0.8% | insulin secretion stimulation [2] 2.6% | viability decrease [3] 10.9% | tube area decrease [4] 8% | GLP1 secretion stimulation [5] 4% | viability decrease (inhibition) [7] 7.4% | viability decrease (inhibition) [8] -1.8%

From PubChem BioAssay
